These results are taken from PubChem BioAssay (Tox21).

Values joined by “and” are separate entries in the source; they are usually repeats but may differ in a detail not shown here. Equal entries are not always repeated. Inconclusive results are not listed. Some compounds were tested as several samples or in several runs, with calls that do not always agree. Active and inactive are the calls of the source. Unless noted, calls follow the shape of the dose curve; as a rule, active = well fitted curve in the direction sought with a large enough effect in the repeat runs; inconclusive = weak or mixed curves; inactive = no such curve, though single readings can be large; an effect the other way counts as inactive or inconclusive.

Assay [1] has as its target Luciferin 4-monooxygenase (Photinus pyralis) (UniProt P08659). Put plainly: qHTS assay to identify small molecule inhibitors of firefly luciferase (AID 1224835). Also: nearly all actives have a fitted effect of over 25% in size. Also: potency is read from the fitted curve at half-maximal effect. The gist of the method: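 Inhibition of purified Photinus luciferase is measured by luminescence. Substrate levels (D-luciferin, ATP) sit at their KM values. Each compound is tested in a concentration series.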
A general note: qHTS replaces the single test concentration by a dilution series.

The nature of assay [2]: qHTS assay to identify small molecule agonists of the constitutive androstane receptor (CAR) signaling pathway - cell viability counter screen (AID 1224836). Also: nearly all actives have a fitted effect of over 45% in size. The method in brief: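 Compound titrations (15 concentrations) went onto HepG2-CYP2B6-hCAR cells 4 h after seeding, alongside PK11195 at a final 0.75 uM; a 23 h, 37 C/5% CO2 incubation preceded CellTiter-Fluor viability measurement.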

Assay [3] addresses Nuclear receptor subfamily 1 group I member 3 (Homo sapiens) (UniProt Q14994). Put plainly: qHTS assay to identify small molecule antagonists of the constitutive androstane receptor (CAR) signaling pathway (AID 1224838). Also: nearly all actives have a fitted effect of over 40% in size. The method in brief: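 HepG2 cells stably carrying hCAR and a CYP2B6-2.2kb luciferase reporter, seeded 4 hrs before compound (15 concentrations). Stimulated with 50 nM CITCO for 24 hr at 37 C. ONE-Glo luminescence read after 30 min at room temperature.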

Assay [4] has the same target. Kind of assay: qHTS assay to identify small molecule agonists of the constitutive androstane receptor (CAR) signaling pathway (AID 1224839). Also: nearly all actives have a fitted effect of over 15% in size. Also: potency is read from the fitted curve at half-maximal effect. The gist of the method:
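In this screen, CAR-driven CYP2B6 promoter activity is measured by luminescence in HepG2-CYP2B6-hCAR cells after 24 h with test compounds and 0.75 uM PK11195 (final concentration).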

The nature of assay [5]: qHTS assay to identify small molecule antagonists of the estrogen related receptor signaling pathway with the pleiotropic PPARgamma coactivator (PGC) from Tox21 10K library - cell viability counter screen (AID 1224840; active = well fitted cell-killing curve with a large enough effect in the repeat runs, not every such curve was filed as active; also: nearly all actives have a fitted effect of over 40% in size). The method in brief: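 PGC/ERR cells (2,000/well) plated 6 h, then compound-treated for 17.5 h at 37 C. Viability measured by CellTiter-Fluor fluorescence after 30 min at 37 C, multiplexed with the pathway assay.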

A short description of assay [6]: qHTS assay to identify small molecule antagonists of the estrogen related receptor signaling pathway with the pleiotropic PPARgamma coactivator (PGC) from Tox21 10K library (AID 1224841; call rule not given here; also: actives are mostly falling curves and most rising ones were filed inactive; nearly all actives have a fitted effect of over 50% in size; also: potency is read from the fitted curve at half-maximal effect). The gist of the method: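 PGC/ERR cell line, 2,000 cells/well, pre-incubated 6 hours at 37 C, then exposed to compounds for 18 hours at 37 C; luciferase read with One-Glo luminescence after 30 min at room temperature.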

A short description of assay [7]: qHTS assay to identify small molecule agonists of the estrogen related receptor signaling pathway with the pleiotropic PPARgamma coactivator (PGC) from Tox21 10K library (AID 1224842). Also: nearly all actives have a fitted effect of over 15% in size. The gist of the method: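 Luminescence from One-Glo (30 min, room temperature) measured after PGC/ERR cells had 18 h at 37 C with pinned compound (23 nL in DMSO). Cells had been seeded at 2,000 per well and pre-incubated 6 h.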

In assay [8] the target is Thyrotropin receptor (Homo sapiens) (UniProt P16473). Kind of assay: qHTS assay to identify small molecule agonists of the thyroid stimulating hormone receptor (TSHR) signaling pathway (AID 1224843; calls by dose curve; also: nearly all actives have a fitted effect of over 45% in size). The method in brief:
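HEK293 cells stably bearing the thyrotropin receptor were plated at 800 cells/well and challenged with compound (30 min, RT). Accumulated cAMP was quantified via cAMP-d2 competing for cryptate-tagged antibody.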

The nature of assay [9]: qHTS assay to identify small molecule agonists of the hypoxia (HIF-1) signaling pathway - cell viability counter screen (AID 1224844; calls by dose curve; also: nearly all actives have a fitted effect of over 50% in size). The method in brief:
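HRE-bla ME-180 cells, 2,000/well in 0.5% dialyzed FBS medium, treated 17 h at 37C with compounds. Viability read in the same wells as the bla reporter, by CellTiter-Glo luminescence after 30 min at room temperature.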

The nature of assay [10]: qHTS assay to identify small molecule agonists of H2AX (AID 1224845; active = well fitted activation curve with a large enough effect in the signal ratio in the repeat runs, not every such curve was filed as active; the % refers to the signal ratio). The gist of the method: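 Phospho-H2AX Ser139 measured by HTRF (ex 320 nm; em 665 and 620 nm) after 24 hr antibody incubation. Compounds, 15 concentrations, 0.76% DMSO, were applied to CHO-K1 cells for 3hr at 37C before lysis.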
Assay [11] in a line: qHTS assay to identify small molecule agonists of the hypoxia (HIF-1) signaling pathway (AID 1224846; active = well fitted activation curve with a large enough effect in the signal ratio in the repeat runs, not every such curve was filed as active; the % refers to the signal ratio). The method in brief: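 HRE-bla ME-180 beta-lactamase reporter cells in medium with 0.5% dialyzed FBS, pre-incubated 5 h then exposed to compounds 17 h at 37C, 5% CO2; reporter induction read with CCF4-AM FRET substrate.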
The nature of assay [12]: qHTS assay to identify small molecule agonists of H2AX - cell viability counter screen (AID 1224847; calls by dose curve; also: nearly all actives have a fitted effect of over 30% in size; also: potency is read from the fitted curve at half-maximal effect). The method in brief: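 Read-out: CellTiter-Glo luminescence, 30 min RT. Cells: wild-type CHO-K1, 1000/well, 10% FBS, plated overnight at 37C. Treatment: 15 concentrations, 3 hr, 37C, 0.76% DMSO.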
Assay [13] is described as follows: qHTS assay to identify small molecule antagonists of the estrogen related receptor (ERR) signaling pathway from Tox21 library (AID 1224848). Also: nearly all actives have a fitted effect of over 50% in size. Also: potency is read from the fitted curve at half-maximal effect. The method in brief:
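Reading was by luminescence 30 min after ONE-Glo addition. Before that, ERR cells at 2,000 per well had rested 6 h at 37 C/5% CO2 and then received pin-tooled compounds in DMSO for 18 h at 37 C.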

The nature of assay [14]: qHTS assay to identify small molecule agonists of the estrogen related receptor (ERR) signaling pathway from Tox21 library (AID 1224849; calls by dose curve; also: nearly all actives have a fitted effect of over 15% in size). The settings on record: ERR reporter cell line, ONE-Glo luciferase, 18 h; at 92.4 µM (top of the series) unless noted. The method in brief:
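ERR reporter cells (NTP line) pre-incubated 6 hours at 37 C, then exposed to compounds for 18 hours at 37 C. ONE-Glo luciferase luminescence was read after 30 minutes at room temperature.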

Assay [15] in a line: qHTS RealTime-Glo MT Cell Viability Assay in HepG2 cells - 24 hour (AID 1224867). Also: nearly all actives have a fitted effect of over 50% in size. The gist of the method: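 HepG2 cells (600/well) were dispensed with RealTime-Glo reagents, incubated 5 h at 37 °C, then treated with compounds in DMSO for up to 40 h. Nonlytic NanoLuc luminescence reflecting viable cells was read at each stated time point.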
A short description of assay [16]: qHTS RealTime-Glo MT Cell Viability Assay in HEK293 cells - 32 hour (AID 1224868). The gist of the method: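 HEK293 cells seeded with NanoLuc/prosubstrate reagent, rested 5 h at 37 C, then dosed and kept at 37 C up to 40 h. Nonlytic real-time luminescence from viable cells read at 0, 8, 16, 24, 32 and 40 h.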
The nature of assay [17]: A CellTox Green Cytotoxicity Assay to monitor cytotoxicity in HEK293 cells - 0 hour (AID 1224869). Also: nearly all actives have a fitted effect of over 50% in size. The method in brief: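 HEK293 cells, 600/well, were preincubated 5 hours and then exposed to compounds at 37 C for up to 40 hours. A cell-impermeant cyanine dye staining dead-cell DNA was read by fluorescence at 0, 8, 16, 24, 32 and 40 h time points.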
Assay [18] in a line: qHTS RealTime-Glo MT Cell Viability Assay in HepG2 cells - 40 hour (AID 1224870). Also: nearly all actives have a fitted effect of over 50% in size. The gist of the method:
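Real-time viability: cells seeded at 600 per well together with NanoLuc and cell-permeant prosubstrate, compounds added after 5 h incubation. Luminescence tracked at 0, 8, 16, 24, 32 and 40 h of exposure.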

Assay [19] in a line: qHTS assay to identify small molecule antagonists of the constitutive androstane receptor (CAR) signaling pathway - cell viability counter screen (AID 1224837). Also: nearly all actives have a fitted effect of over 45% in size. The gist of the method:
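HepG2 cells stably carrying hCAR and CYP2B6-2.2kb reporter, stimulated with 50 nM CITCO and compounds at 15 concentrations for 23 h at 37 C. Viability measured by CellTiter-Fluor fluorescence.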
% is scaled to controls: 0 for no effect and ±100 for the full control effect.

Chain of Thyrotropin receptor (Homo sapiens) (P16473 whole entry, looked up): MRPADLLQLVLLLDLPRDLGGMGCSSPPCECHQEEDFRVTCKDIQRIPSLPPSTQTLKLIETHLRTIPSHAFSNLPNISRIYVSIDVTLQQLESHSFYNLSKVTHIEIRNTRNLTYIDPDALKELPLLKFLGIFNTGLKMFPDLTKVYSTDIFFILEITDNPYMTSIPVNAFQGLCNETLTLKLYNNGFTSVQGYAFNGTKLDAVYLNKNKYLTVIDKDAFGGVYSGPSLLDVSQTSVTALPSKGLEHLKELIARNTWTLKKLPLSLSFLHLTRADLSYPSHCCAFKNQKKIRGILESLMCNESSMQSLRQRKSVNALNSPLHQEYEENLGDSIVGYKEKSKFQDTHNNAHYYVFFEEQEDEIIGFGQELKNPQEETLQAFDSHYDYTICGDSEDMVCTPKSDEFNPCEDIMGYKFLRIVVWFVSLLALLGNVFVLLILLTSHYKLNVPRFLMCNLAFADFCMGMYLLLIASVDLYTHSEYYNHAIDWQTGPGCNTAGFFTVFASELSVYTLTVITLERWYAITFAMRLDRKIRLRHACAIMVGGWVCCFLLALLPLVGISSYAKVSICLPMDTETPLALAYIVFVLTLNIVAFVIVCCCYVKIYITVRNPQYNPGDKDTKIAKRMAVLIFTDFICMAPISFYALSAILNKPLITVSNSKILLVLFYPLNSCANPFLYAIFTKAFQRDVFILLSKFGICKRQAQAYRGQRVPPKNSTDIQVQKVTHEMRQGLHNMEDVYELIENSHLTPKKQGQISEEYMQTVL
Chain of Nuclear receptor subfamily 1 group I member 3 (Homo sapiens) (Q14994 whole entry, looked up): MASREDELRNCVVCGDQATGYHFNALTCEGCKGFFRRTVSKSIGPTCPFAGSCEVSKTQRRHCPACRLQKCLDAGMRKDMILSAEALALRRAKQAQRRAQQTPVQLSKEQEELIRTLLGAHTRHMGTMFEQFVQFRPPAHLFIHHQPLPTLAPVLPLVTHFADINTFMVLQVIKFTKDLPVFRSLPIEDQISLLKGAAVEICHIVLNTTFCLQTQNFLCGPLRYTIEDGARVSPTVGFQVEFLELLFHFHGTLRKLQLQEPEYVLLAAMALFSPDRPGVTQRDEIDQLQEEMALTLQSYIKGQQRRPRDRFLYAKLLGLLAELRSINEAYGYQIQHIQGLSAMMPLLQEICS
Chain of Luciferin 4-monooxygenase (Photinus pyralis) (P08659 whole entry, looked up): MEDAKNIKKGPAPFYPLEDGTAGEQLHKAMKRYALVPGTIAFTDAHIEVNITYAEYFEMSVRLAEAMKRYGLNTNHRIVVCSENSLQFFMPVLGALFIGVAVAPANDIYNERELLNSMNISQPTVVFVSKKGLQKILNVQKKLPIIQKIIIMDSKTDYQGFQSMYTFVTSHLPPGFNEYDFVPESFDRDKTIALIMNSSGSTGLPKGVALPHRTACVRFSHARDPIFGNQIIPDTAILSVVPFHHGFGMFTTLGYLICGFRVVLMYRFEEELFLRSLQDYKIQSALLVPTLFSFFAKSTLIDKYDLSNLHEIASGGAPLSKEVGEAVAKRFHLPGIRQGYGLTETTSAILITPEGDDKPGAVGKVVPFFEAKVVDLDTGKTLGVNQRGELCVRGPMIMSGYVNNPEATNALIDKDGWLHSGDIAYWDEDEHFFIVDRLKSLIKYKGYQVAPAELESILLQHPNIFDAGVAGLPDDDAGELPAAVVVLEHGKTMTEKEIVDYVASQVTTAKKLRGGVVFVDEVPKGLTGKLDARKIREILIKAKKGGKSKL

On to `CC(C)OC(=O)c1ccccc1`, for which the Potency result in assay [1], in assay [2], in assay [3], in [4], in assay [5] and in [6] was “inactive” throughout. Moreover, the Potency entry in assay [8], in [9], in [12], in [13], in assay [15] and in [16] was “inactive” in each case. Moreover, the Potency entry in [17] and in [18] was “inactive” each time. Further, the molecule was called inactive in assay [7], in [10] and in assay [11]. In addition, the activity change, positive = activation in [14] was 0.248% (inactive).

Turning to `C[N+](C)(C)CC(O)CC(=O)[O-]` (configuration not stated), the Potency entry in assay [1], in assay [2], in assay [3], in assay [4], in [5] and in assay [6] was “inactive” throughout. Also, the Potency result in assay [8], in assay [9], in [12], in assay [13], in [15] and in [16] was “inactive” in each case. Further, in assay [17], the Potency entry is “inactive”. The molecule was called inactive in assay [7], in assay [10] and in [11]. The activity change, positive = activation in assay [14] was 3.63% [at 42.5 µM] (inactive).

As for `COC(=O)CCSCCC(=O)OC`, the Potency entry in assay [1], in [2], in assay [19], in assay [3], in assay [5] and in assay [6] was “inactive” throughout. Also, the Potency entry in [8], in assay [9], in assay [12], in assay [13], in [15] and in [16] was “inactive” each time. In addition, the Potency entry in assay [17] and in assay [18] was “inactive” in each case. Further, the result in [7], in assay [10] and in assay [11] was inactive. In assay [14], the activity change, positive = activation is 1.8% (inactive).

For `CC(C)(c1ccc(O)cc1)c1ccc(O)cc1`, the Potency is 39.5 µM (active) and 36.2 µM (active) in [1]; 30.3 µM (active) and 11.1 µM (active) in assay [4]; 60.4 µM (active) and 60.4 µM [inhibitor] (active) in assay [6]; “inactive and 103 µM (active)” in [12]; 30.3 µM (active) in assay [13]. In addition, the Potency result in assay [2], in assay [19], in assay [3], in assay [8], in assay [9] and in assay [15] was “inactive” each time. Besides, the Potency entry in assay [17] was “inactive”. For the same molecule, the molecule was called inactive in assay [7], in assay [10] and in [11]. Further, the activity change, positive = activation in [14] was -29.8% (inactive) and -30.2% (inactive).

With `C[C@H]1C[C@@H](O)CC(C)(C)C1`, the Potency result in assay [1], in assay [2], in assay [19], in [3], in assay [6] and in assay [8] was “inactive” each time. Moreover, the Potency entry in assay [9], in assay [12], in assay [13], in assay [15], in [16] and in [18] was “inactive” throughout. Besides, the call in [7], in [10] and in assay [11] was inactive. In addition, the activity change, positive = activation in assay [14] was 0.742% (inactive).

Turning to `CCN(Cc1ccncc1)C(=O)C(CO)c1ccccc1` (configuration not stated), the Potency result in assay [2], in assay [19], in [3], in assay [4], in assay [5] and in [8] was “inactive” each time. For the same molecule, the Potency result in assay [9], in assay [12], in assay [15], in [16] and in assay [17] was “inactive” in each case. Further, the result in assay [10] was inactive.
